According to PubChem BioAssay AID602454 (National Center for Advancing Translational Sciences (NCATS), 2012):
Results filed as inconclusive are left out. Activity calls are given as the source filed them. The rule behind the calls is not given here.

Assay: qHTS Assay for Inhibitors of Influenza NS1 Protein Function: Viral Replication TCID50
Conditions: Influenza virus replication in cells, at 10 µM, stronger effect = lower value
Excerpt: Influenza is a world-wide public health problem and emerging forms of the virus have the potential to cause a pandemic of equal or greater magnitude to the outbreaks recorded in 1918, 1957 or 1968. Vaccine development is proceeding and there also exist two classes of anti-influenza compounds. However these therapeutic modalities are neither fully effective nor widely enough available to fulfill global needs. In addition their potential usefulness against newly emergent strains is not known. Efforts are needed to develop novel agents against influenza virus, including broad-spectrum agents. Identification of small molecules that inhibit NS1 function either directly or by interfering with specific cellular pathways may be a key to increasing our defense against the virus.
We have miniaturized and optimized a cell based assay in which NS1 from influenza A is expressed in the budding yeast S. cerevisiae. NS1 is a multi-functional protein that counters the host innate immune response and facilitates viral versus cellular gene expression. Expression of NS1 causes a pronounced slow growth phenotype in yeast due to its intrinsic molecular activities. Small molecules that suppress the slow growth phenotype can be identified by a straightforward growth recovery assay using optical density (OD) as the measurement. The same yeast strain not expressing NS1 was used as positive control in the yeast growth recovery assay.
Hits resulting from the primary screen and other follow-up screens, were tested in two concentrations in this viral replication assay.
NIH Chemical Genomics Center [NCGC]
NIH Molecular Libraries Probe Centers Network [MLPCN]
Assay Submitter (PI): Daniel Engel, University of Virgina
Cell monolayers were infected at an m.o.i. of 0.1 for 48 h in the presence or absence of the compound, which was added at the beginning of infection. Virus titres were determined by TCID50 analysis (Reed, L. J. & Muench, H. (1938). A simple method of estimating fifty per cent endpoints. Am J Epidemiol 27, 493-497)
For `COc1ccc(-c2c3c(C)nn(-c4ccccc4)c3nc3[nH]c(=O)[nH]c(=O)c23)cc1O`, the viral titer (log10 TCID50) was 8.66 (active). With `COc1ccc(-c2c(C#N)c(=O)[nH]c3c2c(C)nn3-c2ccc(F)cc2)cc1OC` the viral titer (log10 TCID50) was 9 (active). With `COc1cc(-c2ccnc3c2c(C)nn3-c2ccccc2)ccc1O` the viral titer (log10 TCID50) was 9 (active). With `COc1cc(-c2c(C#N)c(=O)[nH]c3c2c(C)nn3-c2ccccc2)cc(OC)c1OC` the viral titer (log10 TCID50) was 7.66 (active). With `COc1ccc(-c2c(C#N)c(N)nc3c2c(C)nn3-c2ccc(F)cc2)cc1OC` the viral titer (log10 TCID50) was 8.66 (active). With `CCOc1cc(-c2c(C#N)c(=O)[nH]c3c2c(C)nn3-c2ccc(F)cc2)ccc1O` the viral titer (log10 TCID50) was 8.66 (active). With `COc1cc(-c2c(C#N)c(N)nc3c2c(C)nn3-c2ccc(F)cc2)ccc1O` the viral titer (log10 TCID50) was 6 (active). For `COc1cc(-c2c(C#N)c(N)nc3c2c(C)nn3-c2ccc(C)c(C)c2)cc(OC)c1OC`, the viral titer (log10 TCID50) was 9 (active). With `COc1cc(-c2c(C(=O)O)cnc3c2c(C)nn3-c2ccc(F)cc2)ccc1O` the viral titer (log10 TCID50) was 8.5 (active). For `COc1cc(-c2c(C#N)c(N)nc3c2c(C)nn3-c2ccc(Cl)cc2)cc(OC)c1OC`, the viral titer (log10 TCID50) was 9 (active).

Same assay, conditions: Influenza virus replication in cells, viral titer, at 5 µM, stronger effect = lower value
Compound `COc1ccc(-c2c3c(C)nn(-c4ccccc4)c3nc3[nH]c(=O)[nH]c(=O)c23)cc1O` has a viral titer (log10 TCID50) of 8.66. For `COc1ccc(-c2c(C#N)c(=O)[nH]c3c2c(C)nn3-c2ccc(F)cc2)cc1OC`, the viral titer (log10 TCID50) was 9. Work on `COc1cc(-c2ccnc3c2c(C)nn3-c2ccccc2)ccc1O` yielded a viral titer (log10 TCID50) of 9. Compound `COc1cc(-c2c(C#N)c(=O)[nH]c3c2c(C)nn3-c2ccccc2)cc(OC)c1OC` has a viral titer (log10 TCID50) of 8.5. Compound `COc1ccc(-c2c(C#N)c(N)nc3c2c(C)nn3-c2ccc(F)cc2)cc1OC` has a viral titer (log10 TCID50) of 8.66. `CCOc1cc(-c2c(C#N)c(=O)[nH]c3c2c(C)nn3-c2ccc(F)cc2)ccc1O` gave a viral titer (log10 TCID50) of 9. Compound `COc1cc(-c2c(C#N)c(N)nc3c2c(C)nn3-c2ccc(F)cc2)ccc1O` has a viral titer (log10 TCID50) of 7.66. Work on `COc1cc(-c2c(C#N)c(N)nc3c2c(C)nn3-c2ccc(C)c(C)c2)cc(OC)c1OC` yielded a viral titer (log10 TCID50) of 9. For `COc1cc(-c2c(C(=O)O)cnc3c2c(C)nn3-c2ccc(F)cc2)ccc1O`, the viral titer (log10 TCID50) was 8.88. `COc1cc(-c2c(C#N)c(N)nc3c2c(C)nn3-c2ccc(Cl)cc2)cc(OC)c1OC` showed a viral titer (log10 TCID50) of 9.
